Consider twelve compounds from PubChem BioAssay (NCATS).

Experiment [1] concerns the target Bile acid receptor (Homo sapiens) (UniProt Q96RI1). The experiment is described as follows: qHTS assay for small molecule agonists of farnesoid X receptor signaling (AID 588527).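 Also: series mostly up to about 77 µM; 0% = vehicle basal and 100% = reference agonist.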 To be noted: HEK293T FXR-UAS-bla, beta-lactamase ratio, 16 h; activation: stronger effect = higher value. The essentials:
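Quantitative HTS used FXR-UAS-bla HEK293T cells with 16 h compound incubation at 37 C. EC50 values came from concentration-response curves normalized to chenodeoxycholic acid.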
For orientation: In qHTS, concentration-response curves come from the screen itself.

Experiment [2] shares this target. The experiment in a line: qHTS assay for small molecule antagonists of farnesoid X receptor signaling (AID 588526). Also: % is scaled to controls: 0 for no effect and ±100 for the full control effect. The essentials:
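Antagonist mode: titrated compounds tested against chenodeoxycholic acid stimulation (normalized to 50 uM CDCA and DMSO) in GeneBLAzer HEK293T cells for 16 h. Beta-lactamase read by CCF4 fluorescence; IC50 from Hill fits.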

In experiment [3] the target is Glucocorticoid receptor (Homo sapiens) (UniProt P04150). The experiment is described as follows: qHTS assay for small molecule agonists of glucocorticoid receptor signaling (AID 588532; active = well fitted curve in the direction sought with a large enough effect in the signal ratio, with a control signal flat; the % refers to the signal ratio;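 also: 100% = dexamethasone at 0.1 µM and 0% = DMSO only wells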). As to conditions: HeLa MMTV-bla, beta-lactamase ratio, agonist, 18 h; activation: stronger effect = higher value, percent of dexamethasone control, DMSO zero. In short, it runs like this: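 HeLa GRE-bla reporter cells; 18 h compound exposure at 37 C; 2 h CCF4 loading at room temperature; fluorescence at 460 and 530 nm; EC50 by Hill equation.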

Experiment [4] concerns the target Peroxisome proliferator-activated receptor delta (Homo sapiens) (UniProt Q03181). The experiment is described as follows: qHTS assay for small molecule agonists of peroxisome proliferator-activated receptor delta signaling (AID 588534).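 Also: 0% = DMSO basal wells and 100% = positive control agonist at 10 µM.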 In short, it runs like this:
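Fluorescence from CCF4 substrate cleavage by beta-lactamase reporter, read 2 hrs at RT, measured agonist activity. Compounds were tested with 18 hrs exposure at 37 C. Concentration-response data fitted to Hill equation.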

The target of experiment [5] is Vitamin D3 receptor (Homo sapiens) (UniProt P11473). The experiment in a line: qHTS assay for small molecule antagonists of vitamin D receptor signaling (AID 588541).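 Also: receptor activated by calcitriol during compound treatment; series mostly up to about 77 µM; % is scaled to controls: 0 for no effect and ±100 for the full control effect.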 In short, it runs like this:
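VDR-UAS-bla HEK293T cells in 2% charcoal-stripped FBS were stimulated with 1-alpha,25-dihydroxyvitamin D3 (3 nM final) plus compound for 16 h at 37 C. The beta-lactamase CCF4 readout was normalized to 50 nM agonist and DMSO, and Hill fits gave IC50.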

Experiment [6] has the same target. The experiment in a line: qHTS assay for small molecule agonists of vitamin D receptor signaling (AID 588543).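 Also: 0% = DMSO basal and 100% = reference agonist control.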 In short, it runs like this: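 Reporter cells (HEK293T, VDR-UAS-bla) were seeded in medium with 2% charcoal-stripped serum and incubated 5 h, then compounds in concentration series were added for 16 h at 37 °C. Stimulation was scaled between DMSO basal and 50 nM 1α,25-dihydroxyvitamin D3.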

For experiment [7], the target named is Thyroid hormone receptor beta (Homo sapiens) (UniProt P10828). The experiment is described as follows: qHTS assay for small molecule agonists of thyroid hormone receptor beta signaling (AID 588545). In short, it runs like this: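 Cells (2500/well) were seeded, incubated 4 hrs at 37 C, dosed with a compound series, incubated 18 hrs, loaded with CCF4 dye for 2 hrs at RT, then read for fluorescence. Data were scaled between DMSO (0%) and 10 nM T3 (100%).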

The nature of experiment [8]: qHTS assay for small molecule antagonists of retinoid X receptor alpha signaling (AID 588546; active = well fitted inhibition curve with a large enough effect in the signal ratio, with a control signal flat, not every such curve was filed as active; the % refers to the signal ratio;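 also: cells stimulated with 9-cis-retinoic acid as agonist; % is scaled to controls: 0 for no effect and ±100 for the full control effect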). As to conditions: HEK293T RXRa-UAS-bla, beta-lactamase ratio, antagonist mode; measured here: W530 green channel, cytotoxicity proxy. In short, it runs like this:
(§1)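 Beta-lactamase reporter inhibition, read as CCF4 fluorescence ratio (ex 405, em 460/530 nm) after 2 h at RT. HEK293T UAS-bla cells, 2500/well, were stimulated with 9-cis-RA at 500 or 100 nM final alongside test compound for 18 h at 37 C.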

The target of experiment [9] is Retinoic acid receptor RXR-alpha (Homo sapiens) (UniProt P19793). Described as above. To be noted: HEK293T RXRa-UAS-bla, beta-lactamase ratio, antagonist mode. The essentials: as §1
Experiment [10] can be described thus: qHTS assay for small molecule agonists of the antioxidant response element (ARE) signaling pathway (AID 651741; active = well fitted activation curve with a large enough effect in the signal ratio; the % refers to the signal ratio; also: potency is read from the fitted curve at half-maximal effect; as to activation: % of control where 0% means no effect). The essentials: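 CellSensor ARE-bla HepG2 cells (2,000/well) carrying ARE-driven beta-lactamase, exposed 16 h at 37 C. LiveBLAzer B/G FRET substrate added for 2 h at room temperature; fluorescence intensity read.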
Experiment [11] in a line: qHTS assay for small molecule activators of the nuclear factor-kappa B (NF-kB) signaling pathway (AID 651749; active = well fitted activation curve with a large enough effect in the signal ratio; the % refers to the signal ratio; also: series mostly up to about 77 µM; % of control where 0% means no effect). To be noted: NF-kB-bla ME-180 cells, beta-lactamase FRET ratio, 16 h; activation: stronger effect = higher value. The essentials:
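NF-kB-bla ME-180 cells carrying a beta-lactamase reporter under an NF-kB response element, 2,000 cells/well, exposed to compound for 16 hr at 37C; FRET-based beta-lactamase fluorescence read-out of pathway activation.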

Experiment [12] is described as follows: qHTS assay for environmental chemicals that activate the Aryl hydrocarbon Receptor (AhR) signaling pathway (AID 651777; active = well fitted curve in the direction sought with a large enough effect; an effect the other way counts as inactive or inconclusive; also: % of control where 0% means no effect; nearly all actives have a fitted effect of over 15% in size). As to conditions: 1A2-DRE human hepatoma cells, luciferase, 24 h; activation: stronger effect = higher value. The essentials: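 Measured luciferase activity, read 30 min after One-Glo addition at room temperature, from human hepatoma cells bearing a dioxin response element–CYP1A2 promoter reporter and exposed to compound for 24 hr at 37 C.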

Experiment [13] has as its target Peroxisome proliferator-activated receptor alpha (Homo sapiens) (UniProt Q07869). The experiment in a line: qHTS assay for small molecule agonists of the peroxisome proliferator-activated receptor alpha (PPARalpha) signaling pathway (AID 651778; active = well fitted curve in the direction sought with a large enough effect; an effect the other way counts as inactive or inconclusive; also: % of control where 0% means no effect). To be noted: PathHunter PPARalpha complementation, chemiluminescence, 6 h; max response: stronger effect = higher value. The essentials: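 Enzyme-fragment complementation assay in which ligand-bound PPARalpha translocates and forms an active enzyme that generates chemiluminescence. Cells were plated overnight, exposed to compound for 6 hr at 37 C, and then given detection reagent for 60 min at room temperature.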

Experiment [14] can be described thus: qHTS assay for small molecule agonists of the antioxidant response element (ARE) signaling pathway measured by Nrf2-dependant transcriptional activity (AID 720636; active = well fitted curve in the direction sought with a large enough effect in the repeat runs; an effect the other way counts as inactive or inconclusive; also: potency is read from the fitted curve at half-maximal effect;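 as to activation: HepG2 cells with an ARE-driven luciferase reporter; % of control where 0% means no effect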). In short, it runs like this:
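In HepG2 cells engineered with an Nrf2-responsive luciferase gene, ARE induction was quantified as luminescence after 16 hr compound treatment at 37 C.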

Experiment [15] in a line: qHTS assay for small molecule agonists of the antioxidant response element (ARE) signaling pathway measured by Nrf2-dependant transcriptional activity - cell viability counter screen (AID 720653; active = well fitted curve in the direction sought with a large enough effect in the repeat runs; an effect the other way counts as inactive or inconclusive; also: % is scaled to controls: 0 for no effect and ±100 for the full control effect). To be noted: ARE-bla HepG2 viability, CellTiter-Glo ATP luminescence, 16 h; max response: stronger effect = lower value. The essentials: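 ARE-bla HepG2 cells treated with compounds for 16 h at 37C; this counter screen measures viability as intracellular ATP by CellTiter-Glo luminescence after 30 min at room temperature.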

Experiment [16] is described as follows: qHTS assay for cell viability of HEK293 cells (AID 743288; active = well fitted curve in the direction sought with a large enough effect; an effect the other way counts as inactive or inconclusive; also: nearly all actives have a fitted effect of over 50% in size; also: potency is read from the fitted curve at half-maximal effect). As to conditions: ATP luminescence (CellTiter-Glo), 18 h; max response: stronger effect = lower value. The essentials: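 HEK293 parental, 2,000 cells/well; ≥5 h pre-incubation 37 C; pintool compound addition; 18 h, 37 C; CellTiter-Glo 30 min RT; luminescence read.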
The nature of experiment [17]: qHTS assay for cell viability of the p53RE-bla HCT-116 cell line (AID 743292; active = well fitted curve in the direction sought with a large enough effect; an effect the other way counts as inactive or inconclusive; also: nearly all actives have a fitted effect of over 55% in size; also: potency is read from the fitted curve at half-maximal effect). In short, it runs like this: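 Intracellular ATP of p53RE-bla HCT-116 cells measured by luciferase luminescence following 16 h compound incubation at 37 C; DMSO-only wells served as vehicle controls.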
The target in experiment [18] is Nuclear receptor subfamily 1 group I member 2 (Rattus norvegicus) (UniProt Q9R1A7). The experiment is described as follows: qHTS assay for small molecule activators of the rat pregnane X receptor (rPXR) signaling pathway (AID 651751; call rule not given here; also: 0% is about no effect). To be noted: rPXR reporter cells, luciferase (One-Glo), 24 h.
Experiment [19] concerns the target Thyroid hormone receptor beta (Homo sapiens) (UniProt P10828). The experiment in a line: qHTS assay for small molecule antagonists of thyroid hormone receptor beta signaling (AID 588547; active = well fitted inhibition curve with a large enough effect in the signal ratio, with a control signal flat, not every such curve was filed as active; the % refers to the signal ratio). To be noted: TR-UAS-bla HEK293, beta-lactamase ratio, antagonist mode, 18 h. In short, it runs like this: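 TR-UAS-bla GripTite HEK293 cells in 2% charcoal/dextran FBS medium; compounds 0.59 nM to 92 uM with T3 at 0.4nM final, 18 h at 37 C. Beta-lactamase read by CCF4 fluorescence (460/530 nm); Hill fits gave IC50 and efficacy.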

Experiment [20] in a line: qHTS assay for small molecule activators of the p53 signaling pathway (AID 651743; active = well fitted activation curve with a large enough effect in the signal ratio, not every such curve was filed as active; the % refers to the signal ratio; also: series mostly up to about 92 µM; % of control where 0% means no effect). As to conditions: HCT-116 p53RE-bla, beta-lactamase FRET ratio, 16 h; activation: stronger effect = higher value. In short, it runs like this: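 p53RE-bla HCT-116 cells carrying a beta-lactamase reporter under p53 response elements were exposed to compounds for 16 hours at 37 C. Reporter activity read as fluorescence after 2 hours at room temperature with LiveBLAzer B/G FRET substrate.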

“And” between values parts separate entries of the source, which are not always exact repeats. Identical values can stand only once. Records with an inconclusive call do not appear. The source made the active and inactive calls. Unless noted, calls follow the shape of the full dose curve.

Thyroid hormone receptor beta (Homo sapiens), sequence (P10828 whole entry, looked up): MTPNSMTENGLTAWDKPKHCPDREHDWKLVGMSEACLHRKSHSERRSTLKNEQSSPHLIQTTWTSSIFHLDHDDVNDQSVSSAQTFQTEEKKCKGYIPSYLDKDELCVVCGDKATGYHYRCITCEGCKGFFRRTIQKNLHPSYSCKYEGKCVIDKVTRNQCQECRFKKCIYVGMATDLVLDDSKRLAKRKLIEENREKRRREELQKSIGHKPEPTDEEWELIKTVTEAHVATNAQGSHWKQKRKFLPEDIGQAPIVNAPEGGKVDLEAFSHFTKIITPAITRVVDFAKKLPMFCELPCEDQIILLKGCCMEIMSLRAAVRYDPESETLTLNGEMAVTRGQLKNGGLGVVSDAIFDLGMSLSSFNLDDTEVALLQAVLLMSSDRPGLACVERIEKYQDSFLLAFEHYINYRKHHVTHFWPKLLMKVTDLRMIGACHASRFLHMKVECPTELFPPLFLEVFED
Vitamin D3 receptor (Homo sapiens), sequence (P11473 whole entry, looked up): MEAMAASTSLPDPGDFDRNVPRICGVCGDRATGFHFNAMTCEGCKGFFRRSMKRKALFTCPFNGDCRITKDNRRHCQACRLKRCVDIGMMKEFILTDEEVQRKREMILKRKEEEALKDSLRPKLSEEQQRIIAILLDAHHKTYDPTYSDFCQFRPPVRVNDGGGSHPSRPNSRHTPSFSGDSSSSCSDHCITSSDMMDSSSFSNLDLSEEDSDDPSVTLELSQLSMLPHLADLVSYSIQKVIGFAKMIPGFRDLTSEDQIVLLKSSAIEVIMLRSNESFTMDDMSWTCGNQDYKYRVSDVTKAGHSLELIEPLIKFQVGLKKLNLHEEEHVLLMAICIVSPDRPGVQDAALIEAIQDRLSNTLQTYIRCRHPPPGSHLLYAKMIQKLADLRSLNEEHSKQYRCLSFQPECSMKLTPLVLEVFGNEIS
Glucocorticoid receptor (Homo sapiens), sequence (P04150 whole entry, looked up): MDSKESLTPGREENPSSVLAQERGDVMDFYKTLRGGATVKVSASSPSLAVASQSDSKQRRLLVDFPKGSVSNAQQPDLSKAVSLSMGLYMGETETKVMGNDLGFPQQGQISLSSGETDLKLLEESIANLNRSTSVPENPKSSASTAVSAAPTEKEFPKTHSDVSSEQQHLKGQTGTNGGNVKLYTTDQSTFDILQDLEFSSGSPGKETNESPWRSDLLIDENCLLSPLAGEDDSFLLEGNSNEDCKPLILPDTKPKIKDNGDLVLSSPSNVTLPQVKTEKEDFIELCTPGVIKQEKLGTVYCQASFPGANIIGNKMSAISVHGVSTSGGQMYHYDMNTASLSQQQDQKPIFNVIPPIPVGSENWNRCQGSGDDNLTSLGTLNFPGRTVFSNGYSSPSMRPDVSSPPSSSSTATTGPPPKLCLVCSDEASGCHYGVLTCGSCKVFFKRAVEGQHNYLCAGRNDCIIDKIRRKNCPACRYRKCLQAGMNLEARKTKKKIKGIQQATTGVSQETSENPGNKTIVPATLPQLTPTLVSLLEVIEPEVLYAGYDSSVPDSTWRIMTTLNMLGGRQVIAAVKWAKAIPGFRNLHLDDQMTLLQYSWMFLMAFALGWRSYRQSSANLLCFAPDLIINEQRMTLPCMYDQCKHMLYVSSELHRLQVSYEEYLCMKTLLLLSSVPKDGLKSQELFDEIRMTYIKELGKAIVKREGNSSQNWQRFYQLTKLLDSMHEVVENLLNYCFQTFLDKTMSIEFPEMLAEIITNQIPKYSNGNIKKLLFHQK
Bile acid receptor (Homo sapiens), sequence (Q96RI1 whole entry, looked up): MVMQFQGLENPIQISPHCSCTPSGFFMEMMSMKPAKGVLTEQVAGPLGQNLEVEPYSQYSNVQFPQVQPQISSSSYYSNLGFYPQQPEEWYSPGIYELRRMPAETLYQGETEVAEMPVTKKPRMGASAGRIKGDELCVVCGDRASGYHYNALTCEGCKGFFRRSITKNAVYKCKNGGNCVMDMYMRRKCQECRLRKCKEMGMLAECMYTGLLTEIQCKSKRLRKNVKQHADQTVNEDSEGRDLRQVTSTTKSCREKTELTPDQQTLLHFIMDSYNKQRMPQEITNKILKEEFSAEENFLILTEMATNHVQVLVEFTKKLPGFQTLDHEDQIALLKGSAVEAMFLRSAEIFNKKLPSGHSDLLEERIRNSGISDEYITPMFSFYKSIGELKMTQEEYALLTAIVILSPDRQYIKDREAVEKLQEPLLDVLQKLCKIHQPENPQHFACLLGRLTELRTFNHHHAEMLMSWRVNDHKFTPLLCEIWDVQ
Peroxisome proliferator-activated receptor alpha (Homo sapiens), sequence (Q07869 whole entry, looked up, the tested form may be a part): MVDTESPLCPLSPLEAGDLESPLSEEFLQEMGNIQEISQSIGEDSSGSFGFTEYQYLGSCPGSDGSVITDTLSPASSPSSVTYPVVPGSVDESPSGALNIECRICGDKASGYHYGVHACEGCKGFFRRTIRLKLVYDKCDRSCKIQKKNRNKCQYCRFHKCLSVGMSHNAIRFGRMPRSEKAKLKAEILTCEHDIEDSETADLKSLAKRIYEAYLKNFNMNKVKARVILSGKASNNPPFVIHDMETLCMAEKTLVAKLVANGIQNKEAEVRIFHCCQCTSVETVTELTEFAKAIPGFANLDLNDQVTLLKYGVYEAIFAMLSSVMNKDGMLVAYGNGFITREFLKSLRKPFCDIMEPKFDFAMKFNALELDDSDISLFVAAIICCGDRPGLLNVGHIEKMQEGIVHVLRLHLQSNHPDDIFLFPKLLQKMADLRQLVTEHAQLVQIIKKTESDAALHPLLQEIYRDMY
Peroxisome proliferator-activated receptor delta (Homo sapiens), sequence (Q03181 whole entry, looked up): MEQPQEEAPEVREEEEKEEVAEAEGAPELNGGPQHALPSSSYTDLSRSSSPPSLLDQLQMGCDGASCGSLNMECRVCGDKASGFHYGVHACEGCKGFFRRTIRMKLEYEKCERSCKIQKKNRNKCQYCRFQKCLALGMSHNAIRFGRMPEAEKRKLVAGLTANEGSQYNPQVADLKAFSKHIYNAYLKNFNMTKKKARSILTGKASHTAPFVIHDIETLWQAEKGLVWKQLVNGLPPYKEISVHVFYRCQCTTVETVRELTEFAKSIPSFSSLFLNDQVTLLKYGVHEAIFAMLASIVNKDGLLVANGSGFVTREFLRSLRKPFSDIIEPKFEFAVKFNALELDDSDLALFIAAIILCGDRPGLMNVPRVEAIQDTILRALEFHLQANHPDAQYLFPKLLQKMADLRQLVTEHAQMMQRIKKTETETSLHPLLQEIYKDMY
Retinoic acid receptor RXR-alpha (Homo sapiens), sequence (P19793 whole entry, looked up): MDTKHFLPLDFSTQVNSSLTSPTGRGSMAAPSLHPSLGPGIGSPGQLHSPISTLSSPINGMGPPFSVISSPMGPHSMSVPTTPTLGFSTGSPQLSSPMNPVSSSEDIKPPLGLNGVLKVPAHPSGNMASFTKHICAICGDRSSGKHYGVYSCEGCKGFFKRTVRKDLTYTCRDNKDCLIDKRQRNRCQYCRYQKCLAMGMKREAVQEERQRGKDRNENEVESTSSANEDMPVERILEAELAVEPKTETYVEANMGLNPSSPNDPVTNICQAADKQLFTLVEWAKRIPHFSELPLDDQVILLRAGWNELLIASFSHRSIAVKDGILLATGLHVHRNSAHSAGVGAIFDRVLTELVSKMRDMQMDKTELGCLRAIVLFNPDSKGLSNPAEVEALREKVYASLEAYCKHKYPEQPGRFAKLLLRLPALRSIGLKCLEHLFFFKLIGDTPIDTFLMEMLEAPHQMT
Nuclear receptor subfamily 1 group I member 2 (Rattus norvegicus), sequence (Q9R1A7 whole entry, looked up): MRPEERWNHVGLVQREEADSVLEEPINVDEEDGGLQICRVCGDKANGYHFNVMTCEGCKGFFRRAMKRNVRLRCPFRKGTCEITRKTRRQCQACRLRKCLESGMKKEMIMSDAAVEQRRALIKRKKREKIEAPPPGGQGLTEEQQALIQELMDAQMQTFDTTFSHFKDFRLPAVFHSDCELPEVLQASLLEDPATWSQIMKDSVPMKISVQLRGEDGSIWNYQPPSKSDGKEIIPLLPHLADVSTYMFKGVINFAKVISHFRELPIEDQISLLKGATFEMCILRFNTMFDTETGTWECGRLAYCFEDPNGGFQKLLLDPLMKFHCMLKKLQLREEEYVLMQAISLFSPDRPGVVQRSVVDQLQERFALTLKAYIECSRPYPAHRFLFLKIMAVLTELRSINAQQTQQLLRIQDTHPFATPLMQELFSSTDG

Turning to `Nc1ccc(S(=O)(=O)O)cc1`, in [1], the activation is -1.98% (inactive) and -2.03% (inactive).
Regarding `c1ccc(Oc2ccccc2)cc1`, the activation in experiment [1] is -0.867% (inactive).
With `c1ccc2cc3ccccc3cc2c1`, the activation in experiment [1] is -1.8% (inactive).
Turning to `Cc1ccccc1C(N)=O`, in experiment [1], the activation was 2.86% (inactive).
Regarding `O=C(O)c1c(Cl)ccc2cc(Cl)cnc12`, the Potency entry in experiment [2], in experiment [5], in experiment [7], in experiment [10], in experiment [14] and in experiment [17] was “inactive” in each case. Moreover, the activation is 3.46% (inactive) in [3], -0.182% (inactive) in experiment [11] and 2.06% (inactive) in [12]. Also, the call in [4] and in experiment [6] was inactive. The max response in [8] is 3.11%; in [9] it was -13.1% (inactive); in experiment [13] it was -2.09% (inactive); in experiment [15] it was -9.56% (inactive); in experiment [16], -11.4% (inactive); in experiment [18], -2.15% (inactive).
Take `C#CCC1=C(C)[C@H](OC(=O)[C@H]2[C@H](C=C(C)C)C2(C)C)CC1=O`: the Potency entry in [2], in [5], in experiment [7], in [14] and in experiment [17] was “inactive” in each case. Also, the values for the activation in experiment [1], in experiment [20] and in experiment [12] were 1.85% (inactive), 1.18% (inactive) and 9.06% (inactive), respectively. Besides, the outcome in experiment [4] and in experiment [6] was inactive. Further, the max response in experiment [8] was -0.262%; in experiment [9] it was -4.47% (inactive); in [13], 3.44% (inactive); in experiment [15], -1.44% (inactive); in experiment [16], -10.8% (inactive). In experiment [19], the activity change % (negative = inhibition) was -5.41% (inactive). The Potency in experiment [10] is 61.1 µM (active).
In the case of `CCC(C)(c1ccc(O)cc1)c1ccc(O)cc1`, the Potency entry in experiment [2], in experiment [7], in experiment [14] and in [17] was “inactive” in each case. The activation in [1] was 1.29% (inactive); in experiment [20], -1.26% (inactive); in experiment [11], -1.76% (inactive); in [12] it was -1.12% (inactive). Moreover, the activity change % (negative = inhibition) in experiment [19] is 5.47% (inactive). Besides, in [10], the Potency was 54.5 µM (active). Moreover, the values for the max response in experiment [13], in [15] and in experiment [18] were -1.57% (inactive), -14.2% (inactive) and -0.68% (inactive), respectively.
On to `CC/C=C/C/C=C/C/C=C/CCCCCCCC(=O)OCC`, for which, in experiment [1], the activation was 1.74% (inactive).
For the compound `CCCCCCCCCCCCCCCCN(C)C`, the activation in experiment [1] is 3.83% (inactive). Besides, the call in experiment [4] was inactive.
As to `CC(C)(C)c1ccc(CSc2cnn(C(C)(C)C)c(=O)c2Cl)cc1`, the figures for the activation in [1], in experiment [3] and in experiment [12] were 6.79% (inactive), -0.474% (inactive) and -3.11% (inactive), respectively. For the same compound, the Potency in experiment [10] was 0.0969 µM (active). The max response in [13] was -6% (inactive). Besides, the Potency entry in experiment [17] was “inactive”.
On to `C1CC[CH]([Sn]([CH]2CCCCC2)[CH]2CCCCC2)CC1`, for which the activation was 0.852% (inactive) in [1] and -8.17% (inactive) in experiment [20]. Besides, the Potency result in [7] was “inactive”. Besides, the Potency is 19.3 µM (active) in experiment [10], 13.7 µM (active) in [14], 31.6 µM (active) in [16] and 39.8 µM (active) in [17]. Besides, the max response in [13] is -0.731% (inactive).
For the compound `CSC1=N[C@@](C)(c2ccccc2)C(=O)N1Nc1ccccc1`, the activation in experiment [1] is 1.54% (inactive); in experiment [3], 0.812% (inactive); in experiment [12] it was -5.24% (inactive). Also, the compound was called inactive in experiment [4] and in [6]. The Potency entry in experiment [7], in [14] and in [17] was “inactive” throughout. Moreover, in [19], the activity change % (negative = inhibition) is -28.6% (inactive). Moreover, the Potency in [10] was 6.86 µM (active). Also, the max response in experiment [13] is -0.163% (inactive); in [16], -18% (inactive).
